# Test results published in ChEMBL document CHEMBL1961873, “Compounds: GSK PKIS; Assays: Nanosyn kinase panel” (2012).
# Key:
# [1] = target: T1, Aurora kinase A (Homo sapiens) (UniProt O14965); conditions: at 1 µM;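 further: values are mean percent inhibition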
# T1 sequence (whole entry): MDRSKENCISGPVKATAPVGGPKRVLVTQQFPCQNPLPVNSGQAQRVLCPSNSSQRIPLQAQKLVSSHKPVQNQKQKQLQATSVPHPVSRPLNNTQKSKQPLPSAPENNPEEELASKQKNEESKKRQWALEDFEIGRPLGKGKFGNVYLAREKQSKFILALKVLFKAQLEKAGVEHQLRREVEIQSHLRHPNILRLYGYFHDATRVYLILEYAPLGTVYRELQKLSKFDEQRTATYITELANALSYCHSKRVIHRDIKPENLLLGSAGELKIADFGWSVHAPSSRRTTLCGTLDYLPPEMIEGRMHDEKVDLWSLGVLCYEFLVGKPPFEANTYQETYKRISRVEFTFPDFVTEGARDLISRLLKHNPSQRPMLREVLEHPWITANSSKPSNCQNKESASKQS
# [2] = target: Aurora kinase B (Homo sapiens) (UniProt Q96GD4); conditions: at 0.1 µM
# Chain of Aurora kinase B (Homo sapiens) (Q96GD4 whole entry): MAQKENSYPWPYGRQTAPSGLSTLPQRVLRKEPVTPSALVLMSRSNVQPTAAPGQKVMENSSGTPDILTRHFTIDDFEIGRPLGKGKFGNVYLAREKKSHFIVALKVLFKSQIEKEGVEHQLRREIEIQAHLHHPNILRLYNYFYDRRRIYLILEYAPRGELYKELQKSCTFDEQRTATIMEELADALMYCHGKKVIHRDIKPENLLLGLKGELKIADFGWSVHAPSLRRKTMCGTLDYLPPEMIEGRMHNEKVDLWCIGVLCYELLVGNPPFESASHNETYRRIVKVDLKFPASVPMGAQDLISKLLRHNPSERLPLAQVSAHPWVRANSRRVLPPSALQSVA
# [3] = target: Aurora kinase B (Homo sapiens) (UniProt Q96GD4); conditions: at 1 µM
# [4] = target: T2, Aurora kinase C (Homo sapiens) (UniProt Q9UQB9); conditions: at 0.1 µM
# T2 sequence (whole entry): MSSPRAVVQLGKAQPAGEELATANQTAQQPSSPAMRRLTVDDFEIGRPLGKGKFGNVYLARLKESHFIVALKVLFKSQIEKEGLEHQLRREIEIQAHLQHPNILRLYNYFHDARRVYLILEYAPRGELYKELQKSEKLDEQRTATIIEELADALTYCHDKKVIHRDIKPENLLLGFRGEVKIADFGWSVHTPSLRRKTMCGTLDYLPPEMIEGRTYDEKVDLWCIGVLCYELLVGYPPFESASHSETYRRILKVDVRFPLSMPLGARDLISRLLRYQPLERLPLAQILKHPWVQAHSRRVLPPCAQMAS
# [5] = target: T2, Aurora kinase C (Homo sapiens); conditions: at 1 µM
# [6] = target: Serine/threonine-protein kinase 10 (Homo sapiens) (UniProt O94804); conditions: at 0.1 µM
# Chain of Serine/threonine-protein kinase 10 (Homo sapiens) (O94804 whole entry, looked up): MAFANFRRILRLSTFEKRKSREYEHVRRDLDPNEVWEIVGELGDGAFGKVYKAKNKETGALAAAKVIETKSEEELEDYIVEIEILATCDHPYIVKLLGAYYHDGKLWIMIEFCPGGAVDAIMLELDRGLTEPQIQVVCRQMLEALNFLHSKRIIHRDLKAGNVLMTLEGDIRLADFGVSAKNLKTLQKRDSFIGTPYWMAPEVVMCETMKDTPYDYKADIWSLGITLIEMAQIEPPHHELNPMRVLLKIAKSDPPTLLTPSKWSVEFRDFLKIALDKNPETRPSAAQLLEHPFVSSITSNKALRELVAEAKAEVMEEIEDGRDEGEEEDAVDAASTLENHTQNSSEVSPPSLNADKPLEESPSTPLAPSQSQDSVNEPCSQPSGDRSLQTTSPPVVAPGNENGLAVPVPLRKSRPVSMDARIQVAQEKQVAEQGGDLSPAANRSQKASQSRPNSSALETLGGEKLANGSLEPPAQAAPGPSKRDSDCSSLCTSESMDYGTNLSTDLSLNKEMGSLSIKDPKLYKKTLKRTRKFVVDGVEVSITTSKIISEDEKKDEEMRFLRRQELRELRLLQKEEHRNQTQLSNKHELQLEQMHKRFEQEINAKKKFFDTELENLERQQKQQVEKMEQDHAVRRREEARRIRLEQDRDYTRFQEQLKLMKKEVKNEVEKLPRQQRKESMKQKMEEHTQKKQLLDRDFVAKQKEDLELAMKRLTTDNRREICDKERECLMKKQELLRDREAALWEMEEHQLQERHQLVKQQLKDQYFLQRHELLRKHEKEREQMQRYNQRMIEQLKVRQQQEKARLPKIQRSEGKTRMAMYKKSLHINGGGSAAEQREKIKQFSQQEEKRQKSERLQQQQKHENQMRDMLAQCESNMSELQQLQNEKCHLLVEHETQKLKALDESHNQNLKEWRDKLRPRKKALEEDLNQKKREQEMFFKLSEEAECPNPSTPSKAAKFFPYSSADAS
# [7] = target: Serine/threonine-protein kinase 10 (Homo sapiens) (UniProt O94804); conditions: at 1 µM
# [8] = target: T3, Mitogen-activated protein kinase kinase kinase kinase 2 (Homo sapiens) (UniProt Q12851); conditions: at 0.1 µM
# T3 sequence (whole entry): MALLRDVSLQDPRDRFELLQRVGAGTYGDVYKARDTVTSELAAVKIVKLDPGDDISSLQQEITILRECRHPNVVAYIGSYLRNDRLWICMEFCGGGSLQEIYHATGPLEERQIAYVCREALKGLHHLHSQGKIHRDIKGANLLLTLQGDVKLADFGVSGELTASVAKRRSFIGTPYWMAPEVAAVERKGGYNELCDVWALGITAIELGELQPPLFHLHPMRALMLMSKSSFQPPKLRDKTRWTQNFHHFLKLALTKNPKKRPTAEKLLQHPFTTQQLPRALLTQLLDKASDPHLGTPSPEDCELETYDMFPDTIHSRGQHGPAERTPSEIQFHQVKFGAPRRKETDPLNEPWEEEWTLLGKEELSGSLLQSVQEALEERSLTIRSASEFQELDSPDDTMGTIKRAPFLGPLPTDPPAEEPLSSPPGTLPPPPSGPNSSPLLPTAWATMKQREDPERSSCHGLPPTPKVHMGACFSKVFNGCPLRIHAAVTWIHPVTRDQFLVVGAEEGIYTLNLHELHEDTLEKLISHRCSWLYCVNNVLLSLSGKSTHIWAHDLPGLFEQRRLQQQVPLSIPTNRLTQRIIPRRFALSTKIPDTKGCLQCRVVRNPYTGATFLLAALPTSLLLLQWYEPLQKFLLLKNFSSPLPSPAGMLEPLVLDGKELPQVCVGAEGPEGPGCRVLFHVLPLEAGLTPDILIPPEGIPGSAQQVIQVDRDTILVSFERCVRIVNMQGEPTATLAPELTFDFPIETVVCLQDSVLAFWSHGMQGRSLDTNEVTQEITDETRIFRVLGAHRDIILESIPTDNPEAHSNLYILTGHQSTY
# [9] = target: T3, Mitogen-activated protein kinase kinase kinase kinase 2 (Homo sapiens); conditions: at 1 µM
# [10] = target: Mitogen-activated protein kinase kinase kinase kinase 4 (Homo sapiens) (UniProt O95819); conditions: at 0.1 µM
# Chain of Mitogen-activated protein kinase kinase kinase kinase 4 (Homo sapiens) (O95819 2-1239 limits assumed): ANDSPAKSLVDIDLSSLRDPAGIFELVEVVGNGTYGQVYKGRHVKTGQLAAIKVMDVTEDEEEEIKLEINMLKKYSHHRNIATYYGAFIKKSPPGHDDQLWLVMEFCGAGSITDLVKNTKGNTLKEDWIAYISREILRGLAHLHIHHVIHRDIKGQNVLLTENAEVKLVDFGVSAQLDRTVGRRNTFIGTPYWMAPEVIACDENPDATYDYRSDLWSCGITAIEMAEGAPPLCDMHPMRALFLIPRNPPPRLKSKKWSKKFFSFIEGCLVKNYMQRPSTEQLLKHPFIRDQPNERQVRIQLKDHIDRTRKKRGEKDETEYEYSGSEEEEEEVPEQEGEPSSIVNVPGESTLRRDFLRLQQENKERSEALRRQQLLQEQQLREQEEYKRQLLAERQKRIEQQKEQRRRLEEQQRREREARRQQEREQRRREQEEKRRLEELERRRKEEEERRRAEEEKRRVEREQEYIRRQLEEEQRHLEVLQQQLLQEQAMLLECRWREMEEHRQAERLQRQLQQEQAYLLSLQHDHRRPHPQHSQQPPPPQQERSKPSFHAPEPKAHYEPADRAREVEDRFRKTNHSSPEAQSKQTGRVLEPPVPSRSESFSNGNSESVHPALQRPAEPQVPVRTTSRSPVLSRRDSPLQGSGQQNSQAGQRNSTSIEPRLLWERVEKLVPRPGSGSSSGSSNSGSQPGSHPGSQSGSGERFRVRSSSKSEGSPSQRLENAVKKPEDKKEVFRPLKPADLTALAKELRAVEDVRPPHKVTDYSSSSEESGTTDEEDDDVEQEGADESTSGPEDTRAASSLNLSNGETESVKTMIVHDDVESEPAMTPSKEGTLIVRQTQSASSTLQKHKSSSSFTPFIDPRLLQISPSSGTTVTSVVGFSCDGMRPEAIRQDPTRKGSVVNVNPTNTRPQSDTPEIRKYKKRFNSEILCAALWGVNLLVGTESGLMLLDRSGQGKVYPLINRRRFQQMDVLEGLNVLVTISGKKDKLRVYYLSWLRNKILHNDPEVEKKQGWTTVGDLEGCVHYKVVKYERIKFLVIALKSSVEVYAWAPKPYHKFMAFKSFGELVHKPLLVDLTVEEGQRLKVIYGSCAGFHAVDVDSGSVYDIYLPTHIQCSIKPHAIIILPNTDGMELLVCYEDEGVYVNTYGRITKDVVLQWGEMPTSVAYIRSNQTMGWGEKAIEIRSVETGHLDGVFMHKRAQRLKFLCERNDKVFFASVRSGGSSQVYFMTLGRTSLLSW
# [11] = target: Mitogen-activated protein kinase kinase kinase kinase 4 (Homo sapiens) (UniProt O95819); conditions: at 1 µM
# [12] = target: Dual specificity mitogen-activated protein kinase kinase 1 (Homo sapiens) (UniProt Q02750); conditions: at 0.1 µM
# Chain of Dual specificity mitogen-activated protein kinase kinase 1 (Homo sapiens) (Q02750 whole entry): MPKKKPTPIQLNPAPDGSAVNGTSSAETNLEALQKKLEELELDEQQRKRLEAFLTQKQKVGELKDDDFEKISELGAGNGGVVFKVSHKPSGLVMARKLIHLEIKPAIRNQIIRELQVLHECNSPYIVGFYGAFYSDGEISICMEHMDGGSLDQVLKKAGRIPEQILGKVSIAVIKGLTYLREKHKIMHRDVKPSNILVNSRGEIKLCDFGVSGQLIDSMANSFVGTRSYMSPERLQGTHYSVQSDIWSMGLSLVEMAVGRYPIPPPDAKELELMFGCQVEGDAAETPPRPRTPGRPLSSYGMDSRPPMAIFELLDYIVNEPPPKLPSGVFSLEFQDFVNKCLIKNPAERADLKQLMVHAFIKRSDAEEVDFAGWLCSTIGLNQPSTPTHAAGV
# [13] = target: Dual specificity mitogen-activated protein kinase kinase 1 (Homo sapiens) (UniProt Q02750); conditions: at 1 µM
# [14] = target: Misshapen-like kinase 1 (Homo sapiens) (UniProt Q8N4C8); conditions: at 0.1 µM
# Chain of Misshapen-like kinase 1 (Homo sapiens) (Q8N4C8 whole entry, looked up): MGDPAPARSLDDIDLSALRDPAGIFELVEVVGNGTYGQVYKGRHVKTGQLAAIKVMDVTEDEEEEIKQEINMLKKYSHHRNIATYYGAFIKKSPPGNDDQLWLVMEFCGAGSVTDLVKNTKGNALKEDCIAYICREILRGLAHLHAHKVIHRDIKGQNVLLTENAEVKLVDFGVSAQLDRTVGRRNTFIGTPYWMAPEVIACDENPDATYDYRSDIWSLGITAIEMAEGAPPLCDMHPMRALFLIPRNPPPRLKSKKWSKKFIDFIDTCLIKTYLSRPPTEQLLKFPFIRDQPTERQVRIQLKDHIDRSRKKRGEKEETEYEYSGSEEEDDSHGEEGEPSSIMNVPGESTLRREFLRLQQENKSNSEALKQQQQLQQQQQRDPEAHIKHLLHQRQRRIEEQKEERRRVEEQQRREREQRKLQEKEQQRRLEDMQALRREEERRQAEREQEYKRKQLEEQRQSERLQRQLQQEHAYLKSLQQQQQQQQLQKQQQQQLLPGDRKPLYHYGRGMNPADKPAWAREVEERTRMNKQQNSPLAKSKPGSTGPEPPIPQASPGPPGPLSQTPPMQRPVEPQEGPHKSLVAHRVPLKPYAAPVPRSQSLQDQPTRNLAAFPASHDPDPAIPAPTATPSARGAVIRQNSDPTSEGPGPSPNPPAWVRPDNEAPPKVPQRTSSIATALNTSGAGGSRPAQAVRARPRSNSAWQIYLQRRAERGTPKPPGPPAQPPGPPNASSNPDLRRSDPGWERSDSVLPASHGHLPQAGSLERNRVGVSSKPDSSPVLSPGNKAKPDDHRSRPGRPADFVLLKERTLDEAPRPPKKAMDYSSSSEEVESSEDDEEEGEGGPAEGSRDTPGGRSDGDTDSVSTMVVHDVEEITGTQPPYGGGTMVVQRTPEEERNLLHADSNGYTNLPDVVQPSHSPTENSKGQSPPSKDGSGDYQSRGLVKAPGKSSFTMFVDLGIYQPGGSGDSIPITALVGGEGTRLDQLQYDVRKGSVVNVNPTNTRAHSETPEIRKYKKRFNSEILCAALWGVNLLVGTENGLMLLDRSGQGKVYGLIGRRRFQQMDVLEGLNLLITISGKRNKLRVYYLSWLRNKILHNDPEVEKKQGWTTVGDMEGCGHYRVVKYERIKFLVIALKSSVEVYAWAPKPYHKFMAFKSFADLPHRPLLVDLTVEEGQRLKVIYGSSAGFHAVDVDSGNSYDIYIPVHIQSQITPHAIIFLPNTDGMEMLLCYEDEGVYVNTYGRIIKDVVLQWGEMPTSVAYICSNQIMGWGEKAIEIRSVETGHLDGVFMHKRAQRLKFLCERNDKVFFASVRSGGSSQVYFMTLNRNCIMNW
# [15] = target: Misshapen-like kinase 1 (Homo sapiens) (UniProt Q8N4C8); conditions: at 1 µM
# [16] = target: T4, Serine/threonine-protein kinase 4 (Homo sapiens) (UniProt Q13043); conditions: at 0.1 µM
# T4 sequence (whole entry): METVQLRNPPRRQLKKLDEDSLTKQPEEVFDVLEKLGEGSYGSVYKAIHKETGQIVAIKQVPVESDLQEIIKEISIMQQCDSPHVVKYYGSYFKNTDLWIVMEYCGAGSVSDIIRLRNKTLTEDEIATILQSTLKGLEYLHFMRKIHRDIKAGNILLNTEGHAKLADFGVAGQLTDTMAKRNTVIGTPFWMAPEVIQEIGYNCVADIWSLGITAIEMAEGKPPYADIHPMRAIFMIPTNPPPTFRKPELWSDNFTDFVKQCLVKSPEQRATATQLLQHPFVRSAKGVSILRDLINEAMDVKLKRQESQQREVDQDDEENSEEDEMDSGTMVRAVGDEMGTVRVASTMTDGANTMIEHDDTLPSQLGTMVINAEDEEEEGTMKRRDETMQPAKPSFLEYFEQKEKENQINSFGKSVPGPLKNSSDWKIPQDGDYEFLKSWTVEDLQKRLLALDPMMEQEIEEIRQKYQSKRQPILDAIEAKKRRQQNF
# [17] = target: T4, Serine/threonine-protein kinase 4 (Homo sapiens); conditions: at 1 µM
# [18] = target: T5, Serine/threonine-protein kinase 3 (Homo sapiens) (UniProt Q13188); conditions: at 0.1 µM
# T5 sequence (whole entry): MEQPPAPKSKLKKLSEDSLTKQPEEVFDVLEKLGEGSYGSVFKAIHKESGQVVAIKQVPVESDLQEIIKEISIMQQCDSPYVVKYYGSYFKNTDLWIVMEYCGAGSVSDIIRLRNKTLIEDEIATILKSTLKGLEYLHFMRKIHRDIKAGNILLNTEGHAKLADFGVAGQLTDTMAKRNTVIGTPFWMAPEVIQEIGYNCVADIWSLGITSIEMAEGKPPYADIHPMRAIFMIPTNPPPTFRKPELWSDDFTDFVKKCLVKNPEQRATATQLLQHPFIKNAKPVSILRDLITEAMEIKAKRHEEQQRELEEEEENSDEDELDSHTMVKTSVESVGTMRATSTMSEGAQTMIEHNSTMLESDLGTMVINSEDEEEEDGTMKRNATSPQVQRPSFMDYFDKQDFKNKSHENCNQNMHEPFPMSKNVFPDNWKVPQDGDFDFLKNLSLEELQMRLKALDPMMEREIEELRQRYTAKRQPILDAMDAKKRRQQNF
# [19] = target: T5, Serine/threonine-protein kinase 3 (Homo sapiens); conditions: at 1 µM
# [20] = target: Serine/threonine-protein kinase 26 (Homo sapiens) (UniProt Q9P289); conditions: at 0.1 µM
# Chain of Serine/threonine-protein kinase 26 (Homo sapiens) (Q9P289 2-416 limits assumed): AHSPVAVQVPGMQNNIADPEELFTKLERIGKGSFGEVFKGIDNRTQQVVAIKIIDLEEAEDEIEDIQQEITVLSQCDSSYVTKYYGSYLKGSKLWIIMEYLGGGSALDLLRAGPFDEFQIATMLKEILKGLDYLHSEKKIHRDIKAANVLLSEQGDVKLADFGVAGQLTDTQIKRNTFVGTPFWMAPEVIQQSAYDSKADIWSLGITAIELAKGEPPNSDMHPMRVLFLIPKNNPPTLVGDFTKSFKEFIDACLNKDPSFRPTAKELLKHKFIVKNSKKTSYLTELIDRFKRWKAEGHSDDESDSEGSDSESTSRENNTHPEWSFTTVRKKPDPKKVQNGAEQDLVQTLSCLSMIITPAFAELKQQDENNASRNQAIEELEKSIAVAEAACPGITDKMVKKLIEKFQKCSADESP
SMILES,inhibition [1] [%],inhibition [2] [%],inhibition [3] [%],inhibition [4] [%],inhibition [5] [%],inhibition [6] [%],inhibition [7] [%],inhibition [8] [%],inhibition [9] [%],inhibition [10] [%],inhibition [11] [%],inhibition [12] [%],inhibition [13] [%],inhibition [14] [%],inhibition [15] [%],inhibition [16] [%],inhibition [17] [%],inhibition [18] [%],inhibition [19] [%],inhibition [20] [%]
NS(=O)(=O)c1ccc(Nc2ncc(-c3ccccc3)o2)cc1,67.2,5.18,24.7,6.57,54.5,5.53,11.7,1.1,8.73,12.4,58.6,2.3,2.12,8.89,41.9,6.4,10.2,7.3,8.38,-1.93
COc1cc(Nc2nccc(Nc3ccc4c(C)n[nH]c4c3)n2)cc(OC)c1OC,66.5,5.08,24.2,7.34,79.7,26.1,77.6,3.12,7.42,2.17,12.4,2.25,4.1,2.58,11,5.05,7.86,5.15,6.19,1.12
CN1CCC(n2cnc(-c3ccc(F)cc3)c2-c2ccnc(N)n2)CC1,7.96,1.08,7.37,1.63,1.25,3.39,5.28,0.79,5.37,2.95,12,3.26,3.41,4.61,11,2.73,7.85,3.58,6.77,-1.05
Nc1nc(-c2cccc(Cl)c2)c(-c2ccc3ncccc3n2)s1,4.83,3.18,5.58,1.1,-2.15,8.2,14.4,1.48,3.7,12.6,60.1,5.85,5.35,10.7,46.9,5.29,7.53,5.84,7.74,-1.9
CCn1c(-c2nonc2N)nc2c(C#CC(C)(C)O)nc(OC[C@H](N)c3ccccc3)cc21,2.98,3.29,5.24,1.89,2.08,7.07,28.8,3.33,16,4.79,35.1,2.26,4.39,6.18,21.1,7.92,42.7,9.64,42.4,-0.06
CCc1nn2ncccc2c1-c1ccnc(NC2CC2)n1,14.8,2.59,17.4,3.06,24.8,3.95,8.22,0.96,3.67,0.62,5.59,2.65,2.39,3.11,3.73,1.74,3.6,1.75,5.22,-1.35
Cc1cccc(Nc2ncc(-c3ccccc3)o2)c1,7.93,3.4,7.88,0.68,11.2,3.16,7.96,1.52,4.15,2.79,14.1,2.53,2.53,2.9,10.2,1.44,4.08,1.8,4.97,0.69
Fc1cccc(COc2ccc(Nc3ncnc4sc(-c5ccco5)cc34)cc2Cl)c1,3.83,3.38,6.89,5.96,7.59,9.25,15,1.99,3.87,3.43,6.92,5.47,3.29,6.46,7.36,4.94,8.32,6.61,8.59,-1.76
N#Cc1c(NC(=O)CN2CCOCC2)sc2c1CCCC2,8.53,4.66,10.7,2.31,-1.84,5.94,6.99,1.71,2.67,10.5,8.62,6.12,5.95,6.83,6.87,5.59,8.28,4.7,8.26,-1.62
Cc1cccc2c1NC(=O)/C2=N\Nc1ccc(S(N)(=O)=O)cc1,8.68,3.31,7.09,2.56,12.1,3.27,4.33,0.93,0.8,10.1,48.9,2.57,1.95,7.44,34.6,6.81,24.4,7.49,15.2,-2.65
Fc1ccc(-c2nn3ccccc3c2-c2ccncc2)cc1,8.81,-1.03,4.77,0.61,2.01,2.07,1.79,2.33,7.42,5.52,38.3,1.23,2.3,4.74,22.3,0.01,0.15,0.09,0.63,-1.27
CC(=O)Nc1cccc(C#Cc2cncnc2Nc2ccc(OCc3cccc(F)c3)c(Cl)c2)c1,8.44,1.68,5.28,2.09,15.3,2.85,4.01,0.88,1.54,2.7,2.59,2.07,3.13,2.21,3.87,3.97,5.79,4.97,2.1,1.4
CCNC(=O)O[C@H]1CN[C@H](C#Cc2cc3ncnc(Nc4ccc(OCc5cccc(F)c5)c(Cl)c4)c3s2)C1,9.61,0.34,8.23,1.85,12,3.53,9.99,0.18,2.21,4.18,5.98,2.35,1.8,4.31,5.58,5.6,5.6,6.17,5.21,-1.55
O=S(=O)(CCNCc1ccc(-c2ccc3ncnc(Nc4ccc(OCc5cccc(F)c5)c(Cl)c4)c3c2)o1)c1ccccc1,6.24,5.41,11.8,2.93,10.2,9.92,17.5,2.04,5.59,4.02,10.8,6.48,5.62,5.49,5.63,4.83,7.44,8.36,9.44,-1.43
